Assay [1] addresses ATP-dependent 6-phosphofructokinase (Trypanosoma brucei brucei) (UniProt O15648). Briefly: qHTS Assay to Find Inhibitors of T. brucei phosphofructokinase: hit validation (AID 492961).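 Note: luminescence reports ADP formed as PFK phosphorylates fructose-6-phosphate with ATP; series mostly up to about 51 µM.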 Put shortly: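 Measures ADP output of PFK (1.25 nM) at 0.1 mM ATP, 0.5 mM F6P, pH 8.0 TEA buffer with 5 mM MgCl2. No-enzyme wells define full inhibition; uninhibited enzyme wells define zero.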
Assay [2] can be described thus: Validation screen for small molecules that induce DNA re-replication in MCF 10A normal breast cells (AID 463097). Note: nearly all actives have a fitted effect of over 60% in size. Put shortly: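 Image-based qHTS: normal breast cells are incubated with compound for 48 hr, stained with Hoechst, and scanned for total nuclear fluorescence. Compounds raising the fraction of nuclei with elevated DNA content count as re-replication inducers.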

The target in assay [3] is M-phase phosphoprotein 8 (Homo sapiens) (UniProt Q99549). The experiment in a line: qHTS Validation Assay for Inhibitors for MPP8 Chromodomain Interactions with Methylated Histone Tails (AID 488949).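 Note: 50 nM MPP8 with 50 nM peptide preformed then compounds added for 30 min; AlphaScreen signal from MPP8 chromodomain bound to biotinylated H3K9me3 peptide; top concentration of the series differs between compounds; nearly all actives have a fitted effect of over 55% in size.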 The method, boiled down: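 50 nM MPP8 + 50 nM b-H3K9me3 peptide, PBS pH 7.4/0.01% Tween-20, 30 min RT; + cpd 30 min RT; + AlphaScreen donor/Ni-chelate acceptor beads 10 ug/mL final, 30 min dark; luminescence read.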
Sequence of M-phase phosphoprotein 8 (Homo sapiens) (Q99549 whole entry, looked up): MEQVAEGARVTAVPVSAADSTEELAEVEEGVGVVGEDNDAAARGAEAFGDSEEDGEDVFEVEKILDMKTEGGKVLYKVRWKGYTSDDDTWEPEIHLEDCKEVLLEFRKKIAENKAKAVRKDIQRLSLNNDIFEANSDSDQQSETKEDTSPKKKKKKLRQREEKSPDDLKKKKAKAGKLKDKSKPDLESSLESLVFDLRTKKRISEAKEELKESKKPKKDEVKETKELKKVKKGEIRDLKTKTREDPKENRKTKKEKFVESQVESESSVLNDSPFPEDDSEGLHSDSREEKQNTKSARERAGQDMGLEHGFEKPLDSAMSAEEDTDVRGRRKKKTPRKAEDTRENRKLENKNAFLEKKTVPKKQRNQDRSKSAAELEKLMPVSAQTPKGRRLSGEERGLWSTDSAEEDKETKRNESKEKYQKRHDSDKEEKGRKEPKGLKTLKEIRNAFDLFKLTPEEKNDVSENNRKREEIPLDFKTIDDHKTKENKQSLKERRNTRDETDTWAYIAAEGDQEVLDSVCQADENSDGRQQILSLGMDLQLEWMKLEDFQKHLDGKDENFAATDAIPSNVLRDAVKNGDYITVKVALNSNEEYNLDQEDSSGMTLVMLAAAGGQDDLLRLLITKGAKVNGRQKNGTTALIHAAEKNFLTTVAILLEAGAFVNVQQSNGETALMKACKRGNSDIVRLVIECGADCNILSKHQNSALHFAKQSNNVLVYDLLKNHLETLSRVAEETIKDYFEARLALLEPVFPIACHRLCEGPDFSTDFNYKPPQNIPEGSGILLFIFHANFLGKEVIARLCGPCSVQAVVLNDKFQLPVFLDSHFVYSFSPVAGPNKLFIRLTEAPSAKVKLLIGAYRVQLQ

Assay [4] addresses Transient receptor potential cation channel subfamily V member 1 (Homo sapiens) (UniProt Q8NER1). The experiment in a line: HTS Assay for Compounds that Act as Enhancers of the Vanilloid Receptor 1 (AID 488979). The method, boiled down: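 Calcium influx kinetics via Fluo-8 (480/520 nm) in TRPV1-expressing cells, 2000/well cultured overnight at 35.5C. Compound-alone read 3 min (agonist phase), followed by EC20 capsaicin challenge for 2 min (enhancer phase).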

Assay [5] deals with Thyrotropin receptor (Homo sapiens) (UniProt P16473). Briefly: qHTS Assay for Antagonists of the Thyroid Stimulating Hormone Receptor (AID 488980). Note: series mostly up to about 58 µM. The method, boiled down: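 Readout is cAMP by HTRF competition between cellular cAMP and cAMP-d2 for a cryptate-labelled antibody. Antagonism was assessed in TSHR-transfected HEK293 cells stimulated with 4 nM TSH (EC80, final) in the presence of RO 20-1724.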
Sequence of Thyrotropin receptor (Homo sapiens) (P16473 whole entry, looked up): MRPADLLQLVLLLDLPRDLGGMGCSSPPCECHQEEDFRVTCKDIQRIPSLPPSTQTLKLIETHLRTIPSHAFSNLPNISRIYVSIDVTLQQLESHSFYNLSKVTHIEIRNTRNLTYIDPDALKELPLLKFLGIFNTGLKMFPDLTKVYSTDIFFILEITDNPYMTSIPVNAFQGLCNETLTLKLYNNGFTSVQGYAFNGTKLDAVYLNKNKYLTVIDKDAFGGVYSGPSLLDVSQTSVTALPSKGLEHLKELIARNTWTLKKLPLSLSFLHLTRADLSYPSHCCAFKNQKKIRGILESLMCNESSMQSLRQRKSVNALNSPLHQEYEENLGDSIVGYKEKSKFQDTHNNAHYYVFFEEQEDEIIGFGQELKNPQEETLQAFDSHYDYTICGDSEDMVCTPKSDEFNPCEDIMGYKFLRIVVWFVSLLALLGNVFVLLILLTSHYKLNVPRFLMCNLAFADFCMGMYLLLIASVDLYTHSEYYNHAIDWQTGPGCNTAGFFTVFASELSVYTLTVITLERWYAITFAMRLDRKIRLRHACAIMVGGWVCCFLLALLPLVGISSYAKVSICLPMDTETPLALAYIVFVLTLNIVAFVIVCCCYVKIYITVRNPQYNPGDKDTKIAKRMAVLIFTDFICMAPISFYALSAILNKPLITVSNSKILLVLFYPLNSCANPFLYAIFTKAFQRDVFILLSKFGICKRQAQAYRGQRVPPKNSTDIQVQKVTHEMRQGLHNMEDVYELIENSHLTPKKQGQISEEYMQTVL

A short description of assay [6]: Quantitative high throughput screen for delayed death inhibitors of the malarial parasite plastid, 96 hour incubation (AID 488745).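 Note: luciferase-expressing P. falciparum in erythrocytes at 2% hematocrit and 0.1% parasitemia; series mostly up to about 29 µM; nearly all actives have a fitted effect of over 70% in size.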 Put shortly:
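Luciferase-expressing P. falciparum, infected RBCs 2% Hct/0.1% parasitemia (final); 96 h cpd exposure, 37 C, 5% CO2; RPMI 1640 + 0.5% Albumax, bicarbonate, gentamycin. Readout: luminescence loss = growth inhibition.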

Assay [7] in a line: Quantitative high throughput screen for delayed death inhibitors of the malarial parasite plastid, 48 hour incubation (AID 488752). Note: nearly all actives have a fitted effect of over 65% in size. The method, boiled down:
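Luciferase-expressing P. falciparum in RBCs, 2% Hct, 0.1% parasitemia final; RPMI 1640 + 0.5% Albumax; 48 h, 37 C, 5% CO2; luminescence readout, signal drop = growth inhibition.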

For assay [8], the target named is Tyrosyl-DNA phosphodiesterase 1 (Homo sapiens) (UniProt Q9NUW8). The experiment in a line: Confirmation Assay for Inhibitors of Tyrosyl-DNA Phosphodiesterase (TDP1) (AID 489007). Note: potency is the fitted concentration of half-maximal effect; nearly all actives have a fitted effect of over 40% in size. The note with it: recombinant human TDP1 enzymatic activity, dose-response. The method, boiled down: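 AlphaScreen read-out: streptavidin donor and anti-FITC acceptor beads (10 ug/ml) bind intact substrate, so Tdp1 removal of tyrosine-FITC lowers signal. Enzyme 1 nM, substrate 15 nM, 5 min reaction at room temperature after 15 min compound preincubation.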
Sequence of Tyrosyl-DNA phosphodiesterase 1 (Homo sapiens) (Q9NUW8 whole entry, looked up): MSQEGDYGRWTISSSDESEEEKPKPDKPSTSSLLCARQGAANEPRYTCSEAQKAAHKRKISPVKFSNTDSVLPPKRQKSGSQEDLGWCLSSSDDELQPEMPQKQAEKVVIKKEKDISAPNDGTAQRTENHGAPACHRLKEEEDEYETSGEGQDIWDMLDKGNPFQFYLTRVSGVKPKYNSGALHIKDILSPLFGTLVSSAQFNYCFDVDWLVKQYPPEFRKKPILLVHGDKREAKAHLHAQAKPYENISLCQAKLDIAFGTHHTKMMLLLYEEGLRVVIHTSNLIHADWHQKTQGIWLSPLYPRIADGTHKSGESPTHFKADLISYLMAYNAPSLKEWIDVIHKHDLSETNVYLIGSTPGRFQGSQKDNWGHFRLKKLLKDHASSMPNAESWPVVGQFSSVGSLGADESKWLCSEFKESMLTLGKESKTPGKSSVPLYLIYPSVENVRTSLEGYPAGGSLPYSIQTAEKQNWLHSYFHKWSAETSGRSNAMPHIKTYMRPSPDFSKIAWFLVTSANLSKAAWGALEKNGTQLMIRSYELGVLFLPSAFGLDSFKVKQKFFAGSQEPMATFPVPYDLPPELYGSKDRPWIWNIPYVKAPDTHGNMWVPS

Records with an inconclusive call do not appear. Entries that show only a call come without a potency. Active and inactive are the calls of the source. Calls come from the whole dose curve; as a rule, active = well fitted curve in the direction sought with a large enough effect; inconclusive = small, poorly fitted or top-dose-only effect, or another doubt; inactive = no such curve, though single readings can be large; an effect the other way counts as inactive or inconclusive.

Sequence of Transient receptor potential cation channel subfamily V member 1 (Homo sapiens) (Q8NER1 whole entry, looked up): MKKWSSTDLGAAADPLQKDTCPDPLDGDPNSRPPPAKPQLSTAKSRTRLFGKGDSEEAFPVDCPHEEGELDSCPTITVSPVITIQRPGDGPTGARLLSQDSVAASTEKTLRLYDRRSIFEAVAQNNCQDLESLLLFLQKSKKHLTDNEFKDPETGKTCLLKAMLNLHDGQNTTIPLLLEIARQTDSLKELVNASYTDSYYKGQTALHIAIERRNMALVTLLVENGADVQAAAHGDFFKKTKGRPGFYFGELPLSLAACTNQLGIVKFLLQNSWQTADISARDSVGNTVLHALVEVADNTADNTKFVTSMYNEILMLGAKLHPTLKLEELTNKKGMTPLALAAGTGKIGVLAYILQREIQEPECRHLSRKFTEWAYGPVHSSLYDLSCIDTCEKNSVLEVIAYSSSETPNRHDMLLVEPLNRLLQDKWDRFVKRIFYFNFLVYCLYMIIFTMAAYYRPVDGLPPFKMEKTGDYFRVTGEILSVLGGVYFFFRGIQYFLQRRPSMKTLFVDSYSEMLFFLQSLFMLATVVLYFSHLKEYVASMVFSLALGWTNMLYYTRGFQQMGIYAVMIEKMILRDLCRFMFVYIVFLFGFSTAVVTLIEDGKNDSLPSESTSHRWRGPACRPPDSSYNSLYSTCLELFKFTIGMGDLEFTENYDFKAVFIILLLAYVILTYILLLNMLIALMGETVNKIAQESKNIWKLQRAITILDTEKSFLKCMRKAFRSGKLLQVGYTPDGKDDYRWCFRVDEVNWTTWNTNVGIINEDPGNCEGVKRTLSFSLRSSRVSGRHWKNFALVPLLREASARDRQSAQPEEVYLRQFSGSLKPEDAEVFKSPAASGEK
Sequence of ATP-dependent 6-phosphofructokinase (Trypanosoma brucei brucei) (O15648 whole entry, looked up): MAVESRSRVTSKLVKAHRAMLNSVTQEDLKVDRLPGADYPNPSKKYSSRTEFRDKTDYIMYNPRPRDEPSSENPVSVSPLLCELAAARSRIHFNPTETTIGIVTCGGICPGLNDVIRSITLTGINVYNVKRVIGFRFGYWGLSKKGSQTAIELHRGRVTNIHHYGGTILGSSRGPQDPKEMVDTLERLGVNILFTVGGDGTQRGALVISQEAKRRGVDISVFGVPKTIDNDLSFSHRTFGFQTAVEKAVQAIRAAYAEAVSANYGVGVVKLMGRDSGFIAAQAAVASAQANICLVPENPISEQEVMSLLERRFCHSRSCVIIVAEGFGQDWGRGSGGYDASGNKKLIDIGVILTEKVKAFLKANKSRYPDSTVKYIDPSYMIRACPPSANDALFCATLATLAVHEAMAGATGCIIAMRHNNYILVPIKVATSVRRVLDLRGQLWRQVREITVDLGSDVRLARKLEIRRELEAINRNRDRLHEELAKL

For `CCOc1ccc(S(=O)(=O)O)c2cccnc12`, in assay [1], the Potency result is “inactive”.
Regarding `C[C@@](Cc1ccc(O)c(O)c1)(NN)C(=O)O`, the compound was called inactive in assay [2], in assay [3], in assay [4] and in assay [5].
In the case of `Cc1cc(C)c(NC(=O)C[C@H](CC(=O)O)c2cccc3ccccc23)c(C(=O)N2CCC3(CCCC3)CC2)c1`, the outcome in assay [2], in assay [6], in assay [7], in assay [3], in assay [4] and in assay [5] was inactive. Also, in assay [1], the Potency entry is “inactive”.
With `COc1ccc(C(=O)CCC(=O)O)c2ccccc12`, in assay [1], the Potency entry was “inactive”.
For the compound `F[Si-2](F)(F)(F)(F)F`, the Potency result in assay [1] was “inactive”.
Still for that read-out and setting: next, `C[C@H](CCC(=O)O)[C@H]1CC[C@H]2[C@@H]3CC[C@@H]4C[C@H](O)CC[C@]4(C)[C@H]3C[C@H](O)[C@]12C`: “inactive”.
On the same count and under the same terms, next, `Cc1cc(C(=O)NCCc2ccc(S(=O)(=O)NC(=O)NN3CCCCCC3)cc2)no1`: “inactive”; `O=C(O)Cc1nn(Cc2ccc(Br)cc2F)c(=O)c2ccccc12`: “inactive”; `Nc1ncnc2c1ncn2[C@H]1CC[C@@H](CO)O1`: “inactive”.
Turning to `CC(C)Cc1ccc([C@@H](C)C(=O)NS(C)(=O)=O)cc1`, in assay [1], the Potency entry was “inactive”.
For the compound `O=P(O)(O)OP(=O)(O)OP(=O)(O)O`, the Potency result in assay [1] was “inactive”.
As to `S=C1SCN(Cc2ccccc2)CN1Cc1ccccc1`, the Potency entry in assay [1] was “inactive”.
On the same count and under the same terms, next, `CCCCC`: “inactive”.
Consider `O=C(NCCNCC(O)COc1ccc(O)cc1)N1CCOCC1` (stereo not given), for which the result in assay [2], in assay [6], in assay [7], in assay [3], in assay [4] and in assay [5] was inactive.
In the case of `O=c1[nH]c(=O)n([C@H]2C[C@H](O)[C@@H](CO)O2)cc1/C=C/Br`, the compound was classed as inactive in assay [2], in assay [7], in assay [3], in assay [4] and in assay [5]. Further, the Potency entry in assay [1] was “inactive”.
Take `CCN(CC)CCOC(=O)c1cccnc1`: the Potency result in assay [1] is “inactive”.
Consider `O=C(O)[C@H]1C(=CCO)O[C@H]2CC(=O)N12`, for which, in assay [1], the Potency result is “inactive”.
Still for that read-out and setting: as for `COc1ccc(/C=C/C(=O)OCCC(C)C)cc1`, the entry is “inactive”; as for `O=C(CCCN1CCN2CCCC2C1)c1ccc(F)cc1` (stereo not given), “inactive”.
The same measure, in the same setting: as for `CCCCC(CC)COS(=O)(=O)O` (stereo not given), the entry is “inactive”; as for `c1ccc2c(c1)OCC(CN1CCCCC1)O2` (stereo not given), “inactive”; as for `CCCC(CCC)C(=O)OC1C[C@H]2CC[C@@H](C1)[N+]2(C)C` (stereo not given in full), “inactive”.
For `O=C(O)c1cc(N=Nc2ccc(O)c(C(=O)O)c2)ccc1O`, the Potency result in assay [1] is “inactive”.
As for `Cn1nnnc1SCC1=C(C(=O)O)N2C(=O)[C@@H](NC(=O)[C@H](O)c3ccccc3)[C@H]2SC1`, the Potency in assay [8] is 3.98 µM (active).
As for `O=C1c2ccccc2C(=O)c2c1ccc(O)c2O`, in assay [1], the Potency result was “inactive”.
For `C=Cc1ccc(S(=O)(=O)O)cc1`, in assay [8], the Potency was 12.6 µM (active). For the same compound, the Potency entry in assay [1] was “inactive”.
`CCCCCCCCCCCCCCCCCC[N+](C)(C)CCC[Si](OC)(OC)OC`: in assay [1], the Potency entry was “inactive”.
On the same count and under the same terms, as for `CCCCCCCCCCCCCCCCOCCOCCOCCOCCOCCOCCOCCOCCOCCOCCOCCOCCOCCOCCOCCOCCOCCOCCOCCOCCO`, the entry is “inactive”.
Consider `CC(=O)Nc1ccc(NC(=S)NC(=O)c2ccc(C(C)(C)C)cc2)cc1`, for which the Potency result in assay [1] is “inactive”.
Consider `CCOC(=O)[C@@H](N)CS`, for which the Potency entry in assay [1] was “inactive”.

(Values after PubChem BioAssay (NCATS).)
